# According to the supplement of paper PMC6555819:
# What was measured:
# Assay in all cases: PBM binding z-score (relative to random genomic background probes); higher = stronger binding; sequences stand for … in GC…GCGATTGACAGCGTAGAATGAAGG
# [1] = system: RARb homodimer (NR concentration 270 nM)
# How it was run: (§1)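 Binding z-scores take random background probes as their reference. They come from custom Agilent 4×180K protein-binding microarrays incubated 1 h with ligand-free nuclear receptor dimers, with antibodies against each partner (one per run) detecting binding. Scanned fluorescence was regression-normalized.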
# [2] = system: RARg:RXRa (NR concentration 270 nM, RXRa partner concentration 90 nM)
# How it was run: as §1
# [3] = system: RARg homodimer (NR concentration 270 nM)
# How it was run: as §1
# [4] = system: RXRa DBDmut IVT, anti-RXR (DBD mutation: RXRa K156A/R161A, NR concentration 90 nM)
# How it was run: as §1
# [5] = system: RXRa homodimer (NR concentration 180 nM)
# How it was run: as §1
# [6] = system: THRa:RXRa (NR concentration 90 nM, RXRa partner concentration 90 nM)
# How it was run: as §1
# [7] = system: THRa homodimer (NR concentration 90 nM)
# How it was run: as §1
# [8] = system: VDR homodimer (NR concentration 270 nM)
# How it was run: as §1
sequence,measurement,setting,value
ACAGACAGGTGATGAAGGTAACTCATGCTATCAT,PBM binding z-score,[1],0.0338
same,PBM binding z-score,[2],0.394
same,PBM binding z-score,[3],0.615
same,PBM binding z-score,[4],-0.0265
same,PBM binding z-score,[5],0.382
same,PBM binding z-score,[6],0.149
same,PBM binding z-score,[7],-0.485
same,PBM binding z-score,[8],-0.456
TCTTCTAGATCAGCAGGTTAAGAAAGCTGGCCAA,PBM binding z-score,[1],-0.301
same,PBM binding z-score,[2],0.12
same,PBM binding z-score,[3],0.0708
same,PBM binding z-score,[4],0.571
same,PBM binding z-score,[5],0.331
same,PBM binding z-score,[6],0.17
same,PBM binding z-score,[7],-0.696
same,PBM binding z-score,[8],-0.431
ATCTCTAGGTAAAGATAGTTCACTGAATGCAAAT,PBM binding z-score,[1],1.54
same,PBM binding z-score,[2],1.1
same,PBM binding z-score,[3],1.18
same,PBM binding z-score,[4],0.234
same,PBM binding z-score,[5],0.828
same,PBM binding z-score,[6],1.31
same,PBM binding z-score,[7],0.149
same,PBM binding z-score,[8],1.13
GCTATTAGTTGACAGGGCAACCGAATGATTCTCG,PBM binding z-score,[1],0.837
same,PBM binding z-score,[2],0.251
same,PBM binding z-score,[3],0.693
same,PBM binding z-score,[4],0.605
same,PBM binding z-score,[5],0.324
same,PBM binding z-score,[6],-0.129
same,PBM binding z-score,[7],-0.0185
same,PBM binding z-score,[8],-0.0905
CATACGGGGTCAGCTAGGCCAGAGTAGGGACGGC,PBM binding z-score,[1],4
same,PBM binding z-score,[2],6.37
same,PBM binding z-score,[3],6.46
same,PBM binding z-score,[4],3.01
same,PBM binding z-score,[5],7.61
same,PBM binding z-score,[6],3.98
same,PBM binding z-score,[7],1.61
same,PBM binding z-score,[8],3.27
TGAATCAGGTTATAAGATCAGGGAACGTTGCAAA,PBM binding z-score,[1],-0.228
same,PBM binding z-score,[2],0.24
same,PBM binding z-score,[3],0.42
same,PBM binding z-score,[4],-0.671
same,PBM binding z-score,[5],0.358
same,PBM binding z-score,[6],0.505
same,PBM binding z-score,[7],-0.129
same,PBM binding z-score,[8],0.0493
TCTCGGTGGACACGAAAGGTCAGAGCTCGACATC,PBM binding z-score,[1],4.36
same,PBM binding z-score,[2],4.38
same,PBM binding z-score,[3],4.33
same,PBM binding z-score,[4],0.665
same,PBM binding z-score,[5],4.52
same,PBM binding z-score,[6],2.96
same,PBM binding z-score,[7],0.543
same,PBM binding z-score,[8],0.45
